Experimental data as given in ChEMBL document CHEMBL5724796, “Tm Shift (DSF) assay results for EUbOPEN Chemogenomics Library” (2024).

What was measured:
Settings in all cases: Compound concentration 20.0 uM
[1] = molecular target: Tyrosine-protein kinase ABL1 (Homo sapiens) (UniProt P00519)
[2] = molecular target: Bromodomain-containing protein 4 (Homo sapiens) (UniProt O60885)
[3] = molecular target: Cyclin-dependent kinase 2 (Homo sapiens) (UniProt P24941)
[4] = molecular target: Casein kinase I isoform delta (Homo sapiens) (UniProt P48730)
[5] = molecular target: Glycogen synthase kinase-3 beta (Homo sapiens) (UniProt P49841)
[6] = molecular target: Mitogen-activated protein kinase 1 (Homo sapiens) (UniProt P28482)
[7] = molecular target: T1, Aurora kinase A (Homo sapiens) (UniProt O14965)
T1 sequence (whole entry): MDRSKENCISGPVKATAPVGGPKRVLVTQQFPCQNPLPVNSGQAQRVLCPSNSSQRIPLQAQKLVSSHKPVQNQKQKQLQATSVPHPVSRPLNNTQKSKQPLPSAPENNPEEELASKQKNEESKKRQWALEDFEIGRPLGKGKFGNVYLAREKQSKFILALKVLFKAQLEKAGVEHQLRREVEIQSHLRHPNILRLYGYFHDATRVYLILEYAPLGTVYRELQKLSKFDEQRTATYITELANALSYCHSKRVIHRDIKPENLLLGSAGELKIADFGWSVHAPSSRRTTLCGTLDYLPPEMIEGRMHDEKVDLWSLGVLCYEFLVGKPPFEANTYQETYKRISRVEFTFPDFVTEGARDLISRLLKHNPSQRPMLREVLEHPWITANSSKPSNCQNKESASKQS

[8] = molecular target: T2, Transcription intermediary factor 1-alpha (Homo sapiens) (UniProt O15164)
T2 sequence (whole entry): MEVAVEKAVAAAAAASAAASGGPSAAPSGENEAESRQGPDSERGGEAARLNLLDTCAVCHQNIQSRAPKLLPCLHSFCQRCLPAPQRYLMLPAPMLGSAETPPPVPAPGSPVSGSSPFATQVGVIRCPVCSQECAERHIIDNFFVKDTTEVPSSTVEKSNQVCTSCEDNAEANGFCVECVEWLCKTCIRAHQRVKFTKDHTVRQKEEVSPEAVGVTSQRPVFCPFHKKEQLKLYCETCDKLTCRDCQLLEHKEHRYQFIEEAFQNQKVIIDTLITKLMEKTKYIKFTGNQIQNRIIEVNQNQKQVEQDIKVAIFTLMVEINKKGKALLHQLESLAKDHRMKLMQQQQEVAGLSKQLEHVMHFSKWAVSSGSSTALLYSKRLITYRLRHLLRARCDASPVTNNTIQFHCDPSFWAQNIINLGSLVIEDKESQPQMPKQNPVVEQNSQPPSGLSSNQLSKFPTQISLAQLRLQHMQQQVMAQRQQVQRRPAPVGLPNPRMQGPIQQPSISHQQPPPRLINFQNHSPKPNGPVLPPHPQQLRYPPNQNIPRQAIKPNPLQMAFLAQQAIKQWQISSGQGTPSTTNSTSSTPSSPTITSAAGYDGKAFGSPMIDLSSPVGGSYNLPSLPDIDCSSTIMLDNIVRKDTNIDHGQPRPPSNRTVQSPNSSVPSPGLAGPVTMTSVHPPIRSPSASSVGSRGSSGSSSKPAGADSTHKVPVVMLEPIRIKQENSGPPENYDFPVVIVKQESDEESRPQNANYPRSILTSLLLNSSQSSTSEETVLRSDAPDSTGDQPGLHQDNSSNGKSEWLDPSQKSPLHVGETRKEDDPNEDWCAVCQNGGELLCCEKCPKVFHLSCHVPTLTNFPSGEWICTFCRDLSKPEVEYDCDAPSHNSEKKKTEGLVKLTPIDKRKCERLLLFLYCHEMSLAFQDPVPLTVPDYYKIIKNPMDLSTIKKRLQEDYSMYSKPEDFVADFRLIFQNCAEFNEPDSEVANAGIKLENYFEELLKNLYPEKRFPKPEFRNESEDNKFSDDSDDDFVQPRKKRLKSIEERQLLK

Mitogen-activated protein kinase 1 (Homo sapiens), sequence (P28482 whole entry): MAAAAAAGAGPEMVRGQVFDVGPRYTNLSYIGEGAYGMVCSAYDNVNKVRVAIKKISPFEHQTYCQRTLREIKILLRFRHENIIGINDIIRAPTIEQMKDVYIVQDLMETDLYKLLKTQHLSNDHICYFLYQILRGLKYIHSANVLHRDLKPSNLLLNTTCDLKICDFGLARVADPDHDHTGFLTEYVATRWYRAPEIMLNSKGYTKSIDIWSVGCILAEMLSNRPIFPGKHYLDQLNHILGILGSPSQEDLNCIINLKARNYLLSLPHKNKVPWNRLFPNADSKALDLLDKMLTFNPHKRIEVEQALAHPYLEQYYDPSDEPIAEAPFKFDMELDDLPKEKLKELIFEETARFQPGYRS
Casein kinase I isoform delta (Homo sapiens), sequence (P48730 whole entry, looked up, canonical isoform): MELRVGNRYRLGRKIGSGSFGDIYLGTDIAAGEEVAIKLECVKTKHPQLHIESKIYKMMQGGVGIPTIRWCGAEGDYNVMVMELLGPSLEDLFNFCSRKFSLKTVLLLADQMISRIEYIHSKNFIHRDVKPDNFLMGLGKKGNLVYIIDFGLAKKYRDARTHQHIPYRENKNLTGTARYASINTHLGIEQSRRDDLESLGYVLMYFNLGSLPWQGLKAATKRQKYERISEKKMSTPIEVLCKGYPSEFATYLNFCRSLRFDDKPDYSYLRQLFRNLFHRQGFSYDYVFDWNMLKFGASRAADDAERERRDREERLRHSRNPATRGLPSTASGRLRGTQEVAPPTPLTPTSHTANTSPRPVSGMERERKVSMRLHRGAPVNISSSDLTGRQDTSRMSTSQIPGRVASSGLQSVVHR
Tyrosine-protein kinase ABL1 (Homo sapiens), sequence (P00519 whole entry): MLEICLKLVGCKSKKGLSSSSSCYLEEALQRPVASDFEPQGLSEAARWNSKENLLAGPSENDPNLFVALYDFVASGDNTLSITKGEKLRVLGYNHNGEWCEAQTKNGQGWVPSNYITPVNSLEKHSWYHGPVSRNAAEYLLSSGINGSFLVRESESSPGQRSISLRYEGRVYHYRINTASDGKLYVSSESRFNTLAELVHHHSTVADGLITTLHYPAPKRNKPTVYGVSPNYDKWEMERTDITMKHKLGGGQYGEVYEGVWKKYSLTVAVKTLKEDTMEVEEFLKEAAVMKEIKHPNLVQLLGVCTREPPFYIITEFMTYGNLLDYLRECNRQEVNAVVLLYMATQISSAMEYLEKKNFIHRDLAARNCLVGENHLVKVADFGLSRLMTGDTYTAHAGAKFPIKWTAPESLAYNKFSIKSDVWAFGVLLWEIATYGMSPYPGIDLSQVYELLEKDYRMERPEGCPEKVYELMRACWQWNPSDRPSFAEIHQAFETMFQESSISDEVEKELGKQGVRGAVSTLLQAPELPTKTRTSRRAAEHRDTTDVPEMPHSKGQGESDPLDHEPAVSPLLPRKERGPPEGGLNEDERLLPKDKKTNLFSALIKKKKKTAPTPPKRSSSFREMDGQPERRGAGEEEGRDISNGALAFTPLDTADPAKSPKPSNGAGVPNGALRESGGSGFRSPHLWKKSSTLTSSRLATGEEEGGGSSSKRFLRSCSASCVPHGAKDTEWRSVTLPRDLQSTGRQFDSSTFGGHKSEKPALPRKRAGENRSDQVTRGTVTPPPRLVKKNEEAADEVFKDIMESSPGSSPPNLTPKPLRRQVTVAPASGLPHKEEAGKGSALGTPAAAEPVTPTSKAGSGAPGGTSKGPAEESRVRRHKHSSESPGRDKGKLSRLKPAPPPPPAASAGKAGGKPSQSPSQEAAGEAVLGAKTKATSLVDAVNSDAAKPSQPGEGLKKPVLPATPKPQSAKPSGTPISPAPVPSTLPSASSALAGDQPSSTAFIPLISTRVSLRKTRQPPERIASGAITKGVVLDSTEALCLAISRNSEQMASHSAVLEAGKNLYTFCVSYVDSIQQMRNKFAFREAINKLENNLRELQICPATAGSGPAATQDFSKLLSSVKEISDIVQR
Glycogen synthase kinase-3 beta (Homo sapiens), sequence (P49841 whole entry, looked up): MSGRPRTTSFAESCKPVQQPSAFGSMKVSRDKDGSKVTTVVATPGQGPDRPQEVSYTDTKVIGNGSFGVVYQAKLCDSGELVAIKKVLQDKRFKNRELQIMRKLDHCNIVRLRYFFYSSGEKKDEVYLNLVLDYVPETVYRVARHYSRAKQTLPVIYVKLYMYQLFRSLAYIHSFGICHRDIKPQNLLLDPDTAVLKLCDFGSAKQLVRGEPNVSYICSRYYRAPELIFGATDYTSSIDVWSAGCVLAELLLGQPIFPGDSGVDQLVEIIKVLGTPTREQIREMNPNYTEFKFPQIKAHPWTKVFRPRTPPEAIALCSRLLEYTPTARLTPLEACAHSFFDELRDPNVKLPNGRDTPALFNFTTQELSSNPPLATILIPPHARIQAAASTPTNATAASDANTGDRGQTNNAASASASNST

SMILES | ΔTm [1] [°C] | ΔTm [2] [°C] | ΔTm [3] [°C] | ΔTm [4] [°C] | ΔTm [5] [°C] | ΔTm [6] [°C] | ΔTm [7] [°C] | ΔTm [8] [°C]
COc1ccc(/C=C/C(=O)NO)c(-c2ccc(-c3ccccc3)cc2)c1 | -1.93 | 2.27 | 0.43 | -0.46 | 3.08 | -9.33 | 2.77 | 3.31
Cc1nc2ccccn2c1C(=O)CN1CCN(c2ccc(F)cn2)CC1 | -0.05 | 0.87 | 0.63 | -0.29 | -0.25 | 0.11 | -1.47 | 0.7
O=C(NO)c1ccc(CN2CCCc3cc(Cl)ccc32)cc1 | 0.31 | -1.3 | -0.96 | -0.07 | 0.96 | -0.12 | -0.45 | -1.53
O=c1[nH]c(Oc2cnn(Cc3ccccc3)c2)nc2cnccc12 | 0.64 | -2.42 | 0.14 | -0.09 | 0.35 | 0.33 | -1.07 | 0.34
N[C@@H](CCNCc1ccc(Cl)cc1)C(=O)N1CCCCC1 | 0.49 | -3.21 | 0 | -0.34 | -0.21 | 0.19 | -2.45 | 0.39
CNc1cc(-c2cccc(Cl)c2Cl)nc(N)n1 | 0.38 | -2.61 | 0.11 | -0.27 | -0.04 | 0.22 | -2.02 | 0.28
CCN(c1cc(C#CCN2CCOCC2)cc(C(=O)NCc2c(C)cc(C)[nH]c2=O)c1C)[C@H]1CC[C@H](N(C)CCOC)CC1 | 0.47 | -1.47 | 0.53 | 0.46 | -0.17 | 0.04 | -0.54 | -0.98
COc1cc([C@@H]2Oc3c(O)cc([C@H]4Oc5cc(O)cc(O)c5C(=O)[C@@H]4O)cc3[C@H]2CO)ccc1O | 0.61 | -1.83 | 0.16 | 0.36 | 3.53 | 0.13 | -1.74 | 1.87
CNCc1ccc(-c2cc3cc(F)cc(C(N)=O)c3o2)cc1 | 0.6 | -0.09 | 1.2 | 0.55 | 0.51 | 0.83 | -1.29 | 0.67
Cc1ccc([N+](=O)[O-])cc1S(=O)(=O)N(C)C | 0.7 | -1.98 | 0.09 | -0.33 | -0.61 | 0.1 | -2.12 | -0.39
CNC(=O)c1cc(Nc2ccnc(Nc3ccc(CCNC(=O)OC(C)(C)C)cc3)n2)n[nH]1 | 0.52 | -6.4 | -0.49 | 0.55 | -1.3 | -12.3 | -0.62 | 0.91
Cc1ncsc1-c1ccc(CNC(=O)[C@@H]2C[C@@H](O)CN2C(=O)[C@@H](NC(=O)COCC(C)(COCCOCCOCCNC(=O)C[C@@H]2N=C(c3ccc(Cl)cc3)c3c(sc(C)c3C)-n3c(C)nnc32)COCCOCCOCCNC(=O)C[C@@H]2N=C(c3ccc(Cl)cc3)c3c(sc(C)c3C)-n3c(C)nnc32)C(C)(C)C)cc1 | -0.19 | 0 | -4.95 | -6.12 | -4.05 | -12 | -4.07 | -6.48
CCc1ccccc1NC(=O)CSC(=O)NNC(=O)[C@H](Cc1c[nH]c2ccccc12)NC(=O)OC(C)(C)C | 1.95 | -0.97 | -0.07 | 0.05 | 4.75 | -10.2 | 3.62 | 5.76
CC(C)c1cc(C(=O)N2Cc3ccc(CN4CCN(C)CC4)cc3C2)c(O)cc1O | 1.01 | -1.29 | 0.67 | 0.22 | -0.43 | -0.06 | -0.12 | -0.61
CC(C)(Sc1ccncc1-c1ccc(C#N)c2ccccc12)C(=O)O | -0.01 | -0.37 | -0.1 | -0.19 | -0.7 | 0.17 | -1.93 | -0.49
Nc1ccccc1NC(=O)c1ccc(CNC(=O)OCc2cccnc2)cc1 | 0.63 | -1.69 | 0.81 | 0.33 | -0.75 | 0.21 | 0.05 | -1.42
O=C(C[C@@H](C(F)F)n1ccc(F)n1)N1CCC(O)(Cn2cnc3c(cnn3-c3ccc(F)cc3)c2=O)CC1 | 0.8 | -3.01 | 0.2 | 0.03 | -0.6 | 0.27 | -2.33 | 1.94
O=C1c2ccccc2C(=O)c2oc(-c3cccnc3)nc21 | 0.81 | -2.99 | 0.36 | -0.59 | 0.34 | 0.32 | -2.61 | -0.87
O=C(c1cc(Cc2n[nH]c(=O)c3ccccc23)ccc1F)N1CC(CNC2CC2)C1 | 0.54 | -1.65 | 0.08 | -0.14 | -0.61 | 0.06 | -2.47 | 0.44
O=C(CN1CCN(c2ccc(F)cn2)CC1)Nc1nc2c(s1)CCCC2 | 0.42 | -2.75 | 0.14 | -0.25 | 0.02 | 0.86 | -1.16 | -2.28
CCS(=O)(=O)N1CC(CC#N)(n2cc(-c3ncnc4[nH]ccc34)cn2)C1 | 2.37 | -1.2 | 0.85 | 1.28 | 3.43 | 0.18 | 5.08 | -0.73
CS(=O)(=O)c1ncn2c(NCc3c(F)ccc4c3CCO4)ncc(-c3ccc(C4CC4)nc3)c12 | 0.63 | -3.29 | 0.06 | -0.23 | -0.29 | 0.08 | -2.48 | -0.37
COc1ccc(CC[C@H]2CCC[C@@H](CCc3ccc(OC)cc3)N2C[C@@H](O)CO)cc1 | 0.7 | -3.11 | 0.11 | -0.1 | -0.21 | 0.31 | -2.3 | -0.71
